The target of test [1] is Lysosomal acid glucosylceramidase (Homo sapiens) (UniProt P04062). The experiment in a line: Glucocerebrosidase-p2 (AID 348; in the data active means potency below about 10 µM; further: potency means the concentration at half of the fitted maximal effect). The following applies: purified GBA, blue fluorogenic substrate, 40 min. The method, boiled down: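 Compounds titrated from 0.6 nM upwards against 0.2 nM enzyme in pH 5.9 citric acid/KH2PO4, taurocholate, tween-20; blue fluorogenic substrate 80 uM, 40 min room temperature, stopped and read Ex 365/Em 440 for AC50.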
Lysosomal acid glucosylceramidase (Homo sapiens), sequence (P04062 whole entry, looked up): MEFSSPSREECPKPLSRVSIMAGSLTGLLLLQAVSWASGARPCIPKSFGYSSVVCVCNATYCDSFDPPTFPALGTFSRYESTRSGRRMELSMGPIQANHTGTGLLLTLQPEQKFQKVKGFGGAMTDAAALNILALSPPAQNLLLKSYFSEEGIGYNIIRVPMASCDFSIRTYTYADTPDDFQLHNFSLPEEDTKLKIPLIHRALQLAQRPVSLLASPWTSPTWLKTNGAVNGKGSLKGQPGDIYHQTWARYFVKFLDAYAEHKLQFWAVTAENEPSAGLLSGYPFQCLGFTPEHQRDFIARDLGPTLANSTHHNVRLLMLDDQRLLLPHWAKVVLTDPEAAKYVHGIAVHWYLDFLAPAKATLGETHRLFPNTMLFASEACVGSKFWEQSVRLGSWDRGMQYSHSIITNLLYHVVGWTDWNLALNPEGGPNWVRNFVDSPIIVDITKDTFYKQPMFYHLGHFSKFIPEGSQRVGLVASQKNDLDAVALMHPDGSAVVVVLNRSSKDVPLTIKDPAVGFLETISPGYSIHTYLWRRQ

The nature of test [2]: AP1 Signaling Pathway (AID 357).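 Further: ME-180 reporter cells stimulated with EGF at its EC50 level; on the % scale 0 is the no-effect control and ±100 the full control effect.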 The following applies: ME-180 AP-1-bla reporter, EGF-induced, beta-lactamase ratio, 5 h; at 7.69 µM (top of the series) unless noted. The gist of the method:
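Modulation of EGF-driven AP-1 transcription was assessed with a beta-lactamase reporter in ME-180 cells. Compound and EC50 EGF were co-incubated 5 hours at 37 °C before 2.5-hour CCF4 loading at room temperature and dual-emission reading.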

The nature of test [3]: NFAT Signaling Pathway (AID 444).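 Further: carbachol stimulus at about its EC50 of 1 µM final; on the % scale 0 is the no-effect control and ±100 the full control effect.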 Conditions: Jurkat NFAT-bla M1, carbachol, beta-lactamase ratio, 5 h; at 7.69 µM (top of the series) unless noted. The method, boiled down:
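Read-out: CCF4 FRET ratio (460 nm/530 nm) after 1 h RT dye loading, used for %activity and AC50 from titration series. Cells: Jurkat NFAT-β-lactamase/M1 line, treated with compound plus 1 uM carbachol for 5 h, 37 °C.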

Test [4] can be described thus: Stat Signaling Pathway (AID 446).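 Further: ME-180 cervical cancer cells given 40 pM IL-6 alongside compound; SIE-controlled beta-lactamase reporter measured as 460/530 nm FRET emission ratio; on the % scale 0 is the no-effect control and ±100 the full control effect.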 Conditions: ME-180 SIE beta-lactamase reporter, IL-6 stimulated, 5 h; at 7.69 µM (top of the series) unless noted. The gist of the method: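 Reporter line: ME-180 cervical carcinoma, SIE-beta-lactamase. Treatment: compound with 40 pM IL-6, 5 hrs, 37 C, in low-serum OPTI-MEM with 10 mM HEPES pH 7.3. Detection: 460/530 nm fluorescence.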

In test [5] the target is Glucocorticoid receptor (Homo sapiens) (UniProt P04150). The test can be described thus: GR-GFP Redistribution (AID 450;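 active means compounds whose dose series gives a full or clear partial fitted curve of increased nuclear translocation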; further: potency means the concentration at half of the fitted maximal effect). The following applies: U2OS GR-GFP nuclear translocation, laser cytometry, 2 h.
Glucocorticoid receptor (Homo sapiens), sequence (P04150 whole entry, looked up, the tested form may be a part): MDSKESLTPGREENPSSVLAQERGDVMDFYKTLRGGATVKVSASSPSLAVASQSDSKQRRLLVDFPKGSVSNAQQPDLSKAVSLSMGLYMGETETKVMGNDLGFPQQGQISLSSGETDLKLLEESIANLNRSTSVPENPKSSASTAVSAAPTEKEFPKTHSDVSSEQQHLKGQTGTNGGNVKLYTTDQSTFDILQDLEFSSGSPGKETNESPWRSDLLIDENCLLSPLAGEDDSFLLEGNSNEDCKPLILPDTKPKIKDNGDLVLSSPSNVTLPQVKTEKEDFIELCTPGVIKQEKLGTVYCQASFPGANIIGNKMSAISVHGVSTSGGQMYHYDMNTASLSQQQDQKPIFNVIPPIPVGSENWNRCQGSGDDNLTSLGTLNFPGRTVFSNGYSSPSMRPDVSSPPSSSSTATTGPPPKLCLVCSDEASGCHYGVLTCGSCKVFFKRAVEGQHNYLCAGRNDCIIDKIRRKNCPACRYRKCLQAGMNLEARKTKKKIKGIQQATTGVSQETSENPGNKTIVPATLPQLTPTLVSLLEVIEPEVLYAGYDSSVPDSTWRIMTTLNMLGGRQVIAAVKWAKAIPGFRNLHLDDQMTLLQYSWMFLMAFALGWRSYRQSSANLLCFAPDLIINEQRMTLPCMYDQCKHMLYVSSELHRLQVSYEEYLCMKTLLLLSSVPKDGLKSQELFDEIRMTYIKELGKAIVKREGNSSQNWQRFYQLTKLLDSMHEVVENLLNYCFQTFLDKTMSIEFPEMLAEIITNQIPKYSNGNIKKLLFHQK
Test [6] has the same target. The experiment in a line: GR-EFC Redistribution (AID 451; calls by dose curve; further: potency means the concentration at half of the fitted maximal effect). Conditions: CHO-K1 GR-EFC translocation, beta-gal luminescence, 2 h. The method, boiled down: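 Translocation of GR-ED fusion to nuclear EA restores b-gal, read by luminescence after 1 h room-temperature detection. Engineered CHO-K1 biosensor cells, 1,000/well, exposed 2 h at 37 C to titrations up to 46 uM final.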

Test [7] concerns the target Mitogen-activated protein kinase 10 (Mus musculus) (UniProt Q61831). The experiment in a line: JNK3 AlphaScreen Assay (AID 530).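 Further: kinase came from lysate of stimulated human HepG2 cells; signal reports phosphorylation of biotinylated GST-cJun 1-79 at Ser73 with 10 µM ATP; on the % scale 0 is the no-effect control and ±100 the full control effect.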 The following applies: JNK3 lysate, c-Jun phosphorylation; series mostly up to 57.1 µM. The gist of the method: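 Room-temperature AlphaScreen kinase assay; pre-activated HepG2 lysate as JNK3 source, biotin-GST-cJun(1-79) substrate, 10 uM ATP, compound 15 min preincubation.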

Test [8] deals with 3',5'-cyclic-AMP phosphodiesterase 4B (Homo sapiens) (UniProt Q07343). The experiment in a line: qHTS Assay for Inhibitors of PDE-IV (AID 607; active means well fitted activation curve with a large enough effect in the main read-out, with a control signal flat, not every such curve was filed as active; further: % of control where 0% means no effect). The following applies: HEK293 ACTOne CNG channel cells, membrane potential fluorescence; series mostly up to 22.9 µM. The method, boiled down:
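Cell-based read-out of cAMP via a modified cyclic nucleotide-gated channel and membrane potential dye (535/590 nm) in HEK293 cells expressing PDE4 endogenously. Compounds tested up to 22.9 uM final; 100 uM RO 20-1724 reference.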

Test [9] can be described thus: Confirmation and Secondary Assay for Modulators of Hemoglobin Beta Chain Splicing at IVS2 654 locus (AID 910; active means well fitted curve in the direction sought with a large enough effect; an effect the other way counts as inactive or inconclusive;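 further: HeLa cells stably carrying EGFP split by mutant beta-globin IVS2-654 intron; % of control where 0% means no effect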). The following applies: HeLa EGFP-654 splicing reporter, GFP fluorescence, 48 h; series mostly up to 38.3 µM. The method, boiled down: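 Readout: per-well total peak green fluorescence (488 nm ex, 500–520 nm em) from objects 5–250 µm, reflecting correct splicing of an EGFP-654 reporter. Compounds were applied for 2 days at 37 °C to overnight-plated HeLa EGFP-654 cells; controls were DMSO and 500 nM IVS2-654 PNA.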

The nature of test [10]: qHTS Assay for Lipid Storage Modulators (AID 1519; calls by dose curve). Conditions: Drosophila S3 cells, BODIPY lipid droplet/cell ratio, laser cytometry, cells loaded with oleic acid; for activity change, negative = inhibition: at 57.5 µM (top of the series). The method, boiled down:
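Cells seeded at 5,000 per well were treated with compounds over a concentration series and loaded with oleic acid (400 uM, as added). Lipid droplet fluorescence (488 nm excitation, 500-530 nm channel) was read by laser-scanning cytometry and normalized to 20 uM Triacsin C.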

The target in test [11] is Ubiquitin carboxyl-terminal hydrolase 1 (Homo sapiens) (UniProt O94782). The experiment in a line: Inhibitors of USP1/UAF1: Pilot qHTS (AID 504865; active means well fitted curve in the direction sought with a large enough effect; an effect the other way counts as inactive or inconclusive;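 further: rhodamine fluorescence freed from ubiquitin-rhodamine substrate followed over time; top concentration of the series differs between compounds; on the % scale 0 is the no-effect control and ±100 the full control effect; nearly all actives have a fitted effect of over 35% in size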). Conditions: purified USP1/UAF1, Ub-rhodamine cleavage fluorescence; series mostly up to 54.9 µM. The gist of the method:
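In 50mM HEPES pH 7.8 containing 0.5mM EDTA, 1mM TCEP, 0.1 mg/ml BSA and 0.01% Tween-20, 1nM USP1/UAF1 is exposed to compound for 15 min, then Ub-Rho (150nM final) is added and fluorescence is read over time.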

Test [12] is described as follows: Primary qHTS for small molecule stabilizers of the endoplasmic reticulum resident proteome: Secreted ER Calcium Modulated Protein (SERCaMP) assay (AID 1508630; active means well fitted curve in the direction sought with a large enough effect; an effect the other way counts as inactive or inconclusive; further: on the % scale 0 is the no-effect control and ±100 the full control effect). The following applies: SH-SY5Y GLuc-SERCaMP (Gaussia luciferase released on ER calcium loss) secretion, thapsigargin, luminescence; series mostly up to 38.4 µM. The method, boiled down:
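GLuc-SERCaMP-expressing SH-SY5Y cells, pretreated 16 h with compound, are challenged with thapsigargin to empty ER calcium stores; after 4 h, coelenterazine is added directly to the medium and luminescence is imaged.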

Test [13] addresses Cytochrome P450 3A4 (Homo sapiens) (UniProt P08684). The test can be described thus: qHTS Assay for Activators of Cytochrome P450 3A4 (AID 885; active means well fitted curve in the direction sought with a large enough effect; an effect the other way counts as inactive or inconclusive; further: nearly all actives have a fitted effect of over 65% in size). The following applies: recombinant CYP3A4, Luciferin-PPXE luminescence, 60 min; series mostly up to 57.1 µM. The method, boiled down:
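Signal was normalized against complete inhibition by 57 uM ketoconazole. The reaction used 20nM CYP3A4 with 25uM Luciferin-PPXE, 10-min compound preincubation and a 60-min NADPH-supported step at RT.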

Test [14] deals with Cytochrome P450 1A2 (Homo sapiens) (UniProt P05177). The experiment in a line: p450-cyp1a2 (AID 410; calls by dose curve; further: potency means the concentration at half of the fitted maximal effect). The following applies: recombinant CYP1A2, luciferin-ME demethylation, luminescence; series mostly up to 57 µM. The gist of the method: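 Human CYP1A2 (20nM) demethylated Luciferin-ME at its Km (100uM) in 100mM KPO4. After 10 min compound preincubation, NADPH regeneration ran the reaction 60 min at room temperature. Luciferin was read by luminescence, normalized to 57 uM furafylline.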
Cytochrome P450 1A2 (Homo sapiens), sequence (P05177 whole entry, looked up): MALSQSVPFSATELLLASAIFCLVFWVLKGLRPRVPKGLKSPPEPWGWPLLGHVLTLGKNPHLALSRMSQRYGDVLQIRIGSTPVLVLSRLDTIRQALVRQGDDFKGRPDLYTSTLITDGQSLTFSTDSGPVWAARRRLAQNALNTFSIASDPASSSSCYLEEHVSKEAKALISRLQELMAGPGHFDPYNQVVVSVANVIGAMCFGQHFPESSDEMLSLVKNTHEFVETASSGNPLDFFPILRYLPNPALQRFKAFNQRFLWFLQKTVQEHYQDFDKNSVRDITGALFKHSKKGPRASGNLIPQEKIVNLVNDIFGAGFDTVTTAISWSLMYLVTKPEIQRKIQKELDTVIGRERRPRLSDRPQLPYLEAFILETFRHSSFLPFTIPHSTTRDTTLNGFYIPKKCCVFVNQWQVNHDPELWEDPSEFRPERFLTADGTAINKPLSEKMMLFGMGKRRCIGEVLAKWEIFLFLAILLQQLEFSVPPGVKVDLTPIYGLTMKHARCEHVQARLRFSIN

The nature of test [15]: Confirmation and Secondary Assay for Modulators of Hemoglobin Beta Chain Splicing at IVS2 705 locus (AID 930; active means well fitted curve in the direction sought with a large enough effect; an effect the other way counts as inactive or inconclusive;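 further: HeLa cells stably expressing the EGFP-705 splicing reporter; GFP fluorescence per well restored by corrected splicing of the IVS2-705 intron in EGFP; % of control where 0% means no effect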). The following applies: HeLa EGFP-705 splicing reporter, GFP fluorescence, 48 h; series mostly up to 38.3 µM. The method, boiled down:
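HeLa cells stably carrying EGFP interrupted by mutant beta-globin intron 2 (IVS2-705) treated 2 days at 37C with compound; 500 nM antisense PNA as control. Correct splicing read as total peak GFP intensity per well by laser-scanning cytometry.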

[16] abbreviates: measured here: cell count channel max response.
[17] abbreviates: measured here: lipid channel max response.

Records with an inconclusive call do not appear. Activity calls are given as the source filed them. Unless noted, the call rests on the fitted dose curve; in most records, active means well fitted curve in either direction with a large enough effect (not every such curve was filed as active); inconclusive means small, poorly fitted or top-dose-only effect, or another doubt; inactive means flat fitted curve, though single readings scatter. A value given as a limit tells only on which side of the number the result lay.

Ubiquitin carboxyl-terminal hydrolase 1 (Homo sapiens), sequence (O94782 whole entry, looked up): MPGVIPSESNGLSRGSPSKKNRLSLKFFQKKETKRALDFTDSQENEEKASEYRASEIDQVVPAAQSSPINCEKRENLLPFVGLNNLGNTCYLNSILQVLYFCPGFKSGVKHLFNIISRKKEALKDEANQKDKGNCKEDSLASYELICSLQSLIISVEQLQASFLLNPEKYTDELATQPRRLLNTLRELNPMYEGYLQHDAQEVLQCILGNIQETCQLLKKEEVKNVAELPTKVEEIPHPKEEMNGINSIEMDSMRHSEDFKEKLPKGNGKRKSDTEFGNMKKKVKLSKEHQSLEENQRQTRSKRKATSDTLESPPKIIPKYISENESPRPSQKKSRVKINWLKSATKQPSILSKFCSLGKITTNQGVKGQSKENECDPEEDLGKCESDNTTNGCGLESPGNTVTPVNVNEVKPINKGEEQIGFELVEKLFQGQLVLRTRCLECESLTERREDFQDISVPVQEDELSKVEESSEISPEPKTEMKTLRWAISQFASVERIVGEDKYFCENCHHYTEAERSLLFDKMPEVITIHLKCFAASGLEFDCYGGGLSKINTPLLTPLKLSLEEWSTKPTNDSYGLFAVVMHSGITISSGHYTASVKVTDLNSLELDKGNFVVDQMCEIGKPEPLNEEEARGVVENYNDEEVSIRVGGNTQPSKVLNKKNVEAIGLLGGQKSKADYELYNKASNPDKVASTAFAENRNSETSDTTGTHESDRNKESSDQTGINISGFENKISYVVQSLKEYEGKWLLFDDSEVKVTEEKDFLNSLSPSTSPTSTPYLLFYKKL
3',5'-cyclic-AMP phosphodiesterase 4B (Homo sapiens), sequence (Q07343 whole entry, looked up): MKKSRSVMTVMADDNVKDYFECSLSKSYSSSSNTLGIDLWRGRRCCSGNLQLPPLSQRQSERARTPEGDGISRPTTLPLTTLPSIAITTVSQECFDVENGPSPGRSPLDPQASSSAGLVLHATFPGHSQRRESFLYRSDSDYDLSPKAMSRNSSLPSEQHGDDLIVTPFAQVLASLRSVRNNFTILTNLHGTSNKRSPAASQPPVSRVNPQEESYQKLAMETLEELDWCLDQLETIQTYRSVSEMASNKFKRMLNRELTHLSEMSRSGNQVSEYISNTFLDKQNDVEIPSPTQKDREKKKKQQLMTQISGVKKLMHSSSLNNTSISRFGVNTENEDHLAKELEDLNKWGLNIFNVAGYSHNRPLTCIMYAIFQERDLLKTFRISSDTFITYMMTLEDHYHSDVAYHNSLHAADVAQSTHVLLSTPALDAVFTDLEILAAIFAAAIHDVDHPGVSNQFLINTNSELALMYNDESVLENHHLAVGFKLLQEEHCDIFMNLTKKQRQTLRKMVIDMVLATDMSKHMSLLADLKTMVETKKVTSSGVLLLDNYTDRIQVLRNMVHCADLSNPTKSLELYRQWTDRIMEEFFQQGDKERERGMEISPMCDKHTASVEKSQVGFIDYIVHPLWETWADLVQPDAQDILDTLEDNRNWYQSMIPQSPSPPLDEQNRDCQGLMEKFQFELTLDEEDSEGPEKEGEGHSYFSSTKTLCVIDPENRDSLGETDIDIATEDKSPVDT
Cytochrome P450 3A4 (Homo sapiens), sequence (P08684 whole entry, looked up): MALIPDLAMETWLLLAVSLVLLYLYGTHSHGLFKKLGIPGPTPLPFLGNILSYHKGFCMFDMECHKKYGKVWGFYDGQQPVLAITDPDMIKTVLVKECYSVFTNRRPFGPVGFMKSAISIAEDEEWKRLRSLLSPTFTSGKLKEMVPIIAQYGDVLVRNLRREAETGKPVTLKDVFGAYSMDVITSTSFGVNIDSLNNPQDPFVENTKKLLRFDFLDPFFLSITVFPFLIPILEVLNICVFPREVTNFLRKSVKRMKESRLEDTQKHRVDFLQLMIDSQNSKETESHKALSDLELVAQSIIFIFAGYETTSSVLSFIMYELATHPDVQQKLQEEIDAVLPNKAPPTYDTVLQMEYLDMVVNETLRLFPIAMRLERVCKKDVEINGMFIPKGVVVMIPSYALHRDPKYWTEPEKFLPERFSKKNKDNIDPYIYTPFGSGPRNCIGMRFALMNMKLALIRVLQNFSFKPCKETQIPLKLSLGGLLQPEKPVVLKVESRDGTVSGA

On to `CN(C)C(=O)c1ccc(-c2ccc3ncnc(NC4CCNCC4)c3c2)cc1`, for which the Potency in test [1] is > 11.4 µM (inactive); in [5], > 46 µM (inactive); in test [6] it was > 46 µM (inactive). Also, the activity change, negative = inhibition in test [2] is -6.93% (inactive); in test [3], 7.8% (inactive); in test [10] it was 6.36% (inactive). Further, the activity, negative = inhibition in test [4] was 14.8% (inactive). The Potency result in [7], in [8], in test [9] and in [11] was “inactive” each time. In addition, the max response in test [10] (setting [16]) was 9.43%; in [10] (setting [17]), 16.5%. Moreover, the result in [12] was inactive.

For the compound `CC(=O)N1CCC[C@@]2(CCN(C(c3ccccc3)c3ccccc3)C2)C1`, the Potency in test [1] was > 11.4 µM (inactive); in test [6], > 46 µM (inactive). Further, the activity change, negative = inhibition was -0.322% (inactive) in test [2], 3.9% (inactive) in test [3] and -4.88% (inactive) in test [10]. The activity, negative = inhibition in test [4] was -10.9% (inactive). Moreover, the Potency result in [7] and in [8] was “inactive” each time. Besides, the max response in test [10] (setting [16]) was -3.73%; in test [10] (setting [17]), -8.87%. Also, the outcome in [12] was inactive.

As to `COc1cccc(-c2cc(NCc3cccc(C)c3)ncn2)c1`, the values for the Potency in test [1], in [5] and in test [6] were > 11.4 µM (inactive), > 46 µM (inactive) and > 46 µM (inactive), respectively. Further, the values for the activity change, negative = inhibition in test [2], in test [3] and in test [10] were -1.98% (inactive), -3.2% (inactive) and -15.5% (inactive), respectively. In test [4], the activity, negative = inhibition is -11.9% (inactive). In addition, the Potency result in test [7] was “inactive”. Moreover, the max response in test [10] (setting [16]) is 8.52%; in [10] (setting [17]), -6.01%. Moreover, in [12], the outcome was inactive.

On to `O=c1c(-c2cc(F)cc(F)c2)nc2cncnc2n1Cc1ccc(F)cc1`, for which the Potency was > 11.4 µM (inactive) in [1], > 9.22 µM (inactive) in test [5] and > 46 µM (inactive) in test [6]. Besides, the results for the activity change, negative = inhibition in test [2], in test [3] and in test [10] were -2.14% (inactive), -15.1% (inactive) and -8.57% (inactive), respectively. In addition, the activity, negative = inhibition in test [4] was -0.133% (inactive). Moreover, the Potency entry in test [7], in test [8] and in test [13] was “inactive” each time. Moreover, the max response in test [10] (setting [16]) is -5.87%; in [10] (setting [17]) it was -11%. Further, the result in test [12] was inactive.

With `Cn1cccc1C(=O)N1CCC2(CCN(Cc3ccncc3)CC2)CC1`, the figures for the Potency in test [1] and in [14] were > 11.4 µM (inactive) and 15.8 µM (active), respectively. The activity change, negative = inhibition in [2] is -3.94% (inactive); in [10], 4.51% (inactive). In test [4], the activity, negative = inhibition was -9.94% (inactive). Further, the Potency entry in [7], in [8] and in test [13] was “inactive” in each case. For the same compound, the max response in test [10] (setting [16]) was -5.01%; in test [10] (setting [17]), 3.28%. The outcome in test [12] was inactive.

Consider `Cc1ccccc1-c1cc(-n2ccnc2)ncn1`, for which the Potency in test [1] is > 11.4 µM (inactive); in test [6], > 46 µM (inactive). For the same compound, the activity change, negative = inhibition is -7.76% (inactive) in test [2], -6.87% (inactive) in test [3] and 9.66% (inactive) in test [10]. In addition, the activity, negative = inhibition in test [4] was 15.7% (inactive). For the same compound, the Potency result in [7], in test [8] and in test [11] was “inactive” each time. In addition, the outcome in [15] and in test [12] was inactive. The results for the max response in [10] (setting [16]) and in [10] (setting [17]) were 7.52% and 17.5%, respectively.

Take `Cc1cnc(CNc2ccnc(-c3ccc(C(=O)N(C)C)cc3)n2)cn1`: the results for the Potency in test [1], in test [5] and in test [6] were > 11.4 µM (inactive), > 46 µM (inactive) and > 46 µM (inactive), respectively. Further, the activity change, negative = inhibition was 9.07% (inactive) in test [2], 1.49% (inactive) in test [3] and 9.3% (inactive) in test [10]. Besides, in [4], the activity, negative = inhibition is 0.405% (inactive). The Potency result in test [7], in [8], in test [9] and in test [11] was “inactive” in each case. Besides, the figures for the max response in [10] (setting [16]) and in test [10] (setting [17]) were 6.03% and 15.8%, respectively. The result in test [12] was inactive.

Source of the values: PubChem BioAssay (NCATS).
